Test results as given in PubChem BioAssay (Tox21).
Values joined by “and” are separate entries in the source; they are usually repeats but may differ in a detail not shown here. Identical values can stand only once. Records with an inconclusive call do not appear. Active and inactive are the calls of the source. Unless noted, the call rests on the fitted dose curve; in most records, active means well fitted curve in the direction sought with a large enough effect in the repeat runs; inconclusive means weak or mixed curves; inactive means no such curve, though single readings can be large; an effect the other way counts as inactive or inconclusive.

Columns and labels:
[1] = qHTS assay to identify small molecule antagonists of the estrogen related receptor (ERR) signaling pathway from Tox21 library - cell viability counter screen (AID 1224834); further: nearly all actives have a fitted effect of over 30% in size
In short: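 In this quantitative HTS format, ERR cells receive compounds in DMSO and are incubated for 17.5 h at 37 C. Live-cell protease activity is then detected with CellTiter-Fluor.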

[2] = target: Luciferin 4-monooxygenase (Photinus pyralis) (UniProt P08659); test: qHTS assay to identify small molecule inhibitors of firefly luciferase (AID 1224835); further: nearly all actives have a fitted effect of over 25% in size; further: potency means the concentration at half of the fitted maximal effect
Sequence of Luciferin 4-monooxygenase (Photinus pyralis) (P08659 whole entry, looked up): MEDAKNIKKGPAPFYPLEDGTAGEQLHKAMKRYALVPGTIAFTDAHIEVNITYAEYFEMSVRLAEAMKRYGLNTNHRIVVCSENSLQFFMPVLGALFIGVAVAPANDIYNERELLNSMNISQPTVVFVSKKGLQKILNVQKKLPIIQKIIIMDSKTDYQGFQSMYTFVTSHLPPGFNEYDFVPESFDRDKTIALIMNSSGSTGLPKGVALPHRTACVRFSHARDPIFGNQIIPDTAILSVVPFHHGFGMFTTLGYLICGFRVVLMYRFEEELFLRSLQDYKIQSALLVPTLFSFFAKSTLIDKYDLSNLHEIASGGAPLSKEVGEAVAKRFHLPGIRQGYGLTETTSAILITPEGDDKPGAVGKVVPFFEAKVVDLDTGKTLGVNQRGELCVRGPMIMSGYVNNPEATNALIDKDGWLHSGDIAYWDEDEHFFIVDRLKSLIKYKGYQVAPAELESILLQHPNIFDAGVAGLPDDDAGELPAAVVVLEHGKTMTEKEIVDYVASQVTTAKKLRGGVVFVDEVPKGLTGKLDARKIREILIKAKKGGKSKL
In short: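 Biochemical qHTS: compounds run as interplate titrations against purified firefly enzyme, with D-luciferin and ATP each at its KM concentration. Light output recorded by CCD imaging.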

[3] = qHTS assay to identify small molecule agonists of the constitutive androstane receptor (CAR) signaling pathway - cell viability counter screen (AID 1224836); further: series mostly up to about 92 µM; nearly all actives have a fitted effect of over 45% in size
In short: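 Cells were seeded and incubated 4 hrs. Compounds were added across 15 concentrations together with PK11195 at 0.75 uM final. Plates were incubated 23 hrs at 37 C. CellTiter-Fluor was added and fluorescence measured.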

[4] = qHTS assay to identify small molecule antagonists of the constitutive androstane receptor (CAR) signaling pathway - cell viability counter screen (AID 1224837); further: series mostly up to about 92 µM; nearly all actives have a fitted effect of over 45% in size
In short: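 In quantitative HTS format, compounds at 15 concentrations were applied to HepG2 cells double-transfected with hCAR and CYP2B6-2.2kb under 50 nM CITCO stimulation; live-cell protease activity was read after 23 hr via CellTiter-Fluor.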

[5] = target: Nuclear receptor subfamily 1 group I member 3 (Homo sapiens) (UniProt Q14994); test: qHTS assay to identify small molecule antagonists of the constitutive androstane receptor (CAR) signaling pathway (AID 1224838); further: nearly all actives have a fitted effect of over 40% in size
Sequence of Nuclear receptor subfamily 1 group I member 3 (Homo sapiens) (Q14994 whole entry, looked up): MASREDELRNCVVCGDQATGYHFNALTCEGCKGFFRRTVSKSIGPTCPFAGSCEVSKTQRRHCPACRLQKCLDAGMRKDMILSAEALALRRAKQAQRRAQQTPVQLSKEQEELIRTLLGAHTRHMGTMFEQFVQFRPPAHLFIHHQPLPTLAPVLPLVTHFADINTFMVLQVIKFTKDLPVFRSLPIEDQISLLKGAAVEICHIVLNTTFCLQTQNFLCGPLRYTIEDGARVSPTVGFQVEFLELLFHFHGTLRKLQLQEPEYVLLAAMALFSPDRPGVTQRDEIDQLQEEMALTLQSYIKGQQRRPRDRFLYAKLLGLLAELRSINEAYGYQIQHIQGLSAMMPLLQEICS
In short: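 CITCO-stimulated (50 nM final) HepG2 cells stably transfected with hCAR and CYP2B6-2.2kb luciferase were exposed to compounds at 15 concentrations for 24 h at 37 C/5% CO2. A luciferase reagent was added and luminescence recorded after 30 min.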

[6] = target: Nuclear receptor subfamily 1 group I member 3 (Homo sapiens) (UniProt Q14994); test: qHTS assay to identify small molecule agonists of the constitutive androstane receptor (CAR) signaling pathway (AID 1224839); further: nearly all actives have a fitted effect of over 15% in size; further: potency means the concentration at half of the fitted maximal effect
In short: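 Cells were plated and incubated 4 hrs, then dosed with compounds at 15 concentrations. PK11195 was added to 0.75 uM final. After 24 hrs at 37 C, luciferase luminescence was measured.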

[7] = qHTS assay to identify small molecule antagonists of the estrogen related receptor signaling pathway with the pleiotropic PPARgamma coactivator (PGC) from Tox21 10K library - cell viability counter screen (AID 1224840; active means well fitted cell-killing curve with a large enough effect in the repeat runs, not every such curve was filed as active; further: nearly all actives have a fitted effect of over 40% in size)
In short: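 Viability counter screen, PGC/ERR cells: 17.5 h compound exposure at 37 C, CellTiter-Fluor fluorescence endpoint.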

[8] = qHTS assay to identify small molecule antagonists of the estrogen related receptor signaling pathway with the pleiotropic PPARgamma coactivator (PGC) from Tox21 10K library (AID 1224841; call rule not given here; further: series mostly up to about 92 µM; actives are mostly falling curves and most rising ones were filed inactive; nearly all actives have a fitted effect of over 50% in size)
In short: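 In the PGC/ERR line, DMSO solutions of test chemicals are pin-delivered to 2,000 cells/well six hours after dispensing. Following eighteen hours' incubation, One-Glo reagent is added and luminescence recorded.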

[9] = qHTS assay to identify small molecule agonists of the estrogen related receptor signaling pathway with the pleiotropic PPARgamma coactivator (PGC) from Tox21 10K library (AID 1224842); further: nearly all actives have a fitted effect of over 15% in size
In short: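 PGC/ERR reporter cell line, 2,000 cells per well, incubated 6 h at 37 C before 23 nL compound in DMSO was added. After 18 h at 37 C, One-Glo luminescence read following 30 min at room temperature.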

[10] = target: Thyrotropin receptor (Homo sapiens) (UniProt P16473); test: qHTS assay to identify small molecule agonists of the thyroid stimulating hormone receptor (TSHR) signaling pathway (AID 1224843; calls by dose curve; further: nearly all actives have a fitted effect of over 45% in size)
Sequence of Thyrotropin receptor (Homo sapiens) (P16473 whole entry, looked up): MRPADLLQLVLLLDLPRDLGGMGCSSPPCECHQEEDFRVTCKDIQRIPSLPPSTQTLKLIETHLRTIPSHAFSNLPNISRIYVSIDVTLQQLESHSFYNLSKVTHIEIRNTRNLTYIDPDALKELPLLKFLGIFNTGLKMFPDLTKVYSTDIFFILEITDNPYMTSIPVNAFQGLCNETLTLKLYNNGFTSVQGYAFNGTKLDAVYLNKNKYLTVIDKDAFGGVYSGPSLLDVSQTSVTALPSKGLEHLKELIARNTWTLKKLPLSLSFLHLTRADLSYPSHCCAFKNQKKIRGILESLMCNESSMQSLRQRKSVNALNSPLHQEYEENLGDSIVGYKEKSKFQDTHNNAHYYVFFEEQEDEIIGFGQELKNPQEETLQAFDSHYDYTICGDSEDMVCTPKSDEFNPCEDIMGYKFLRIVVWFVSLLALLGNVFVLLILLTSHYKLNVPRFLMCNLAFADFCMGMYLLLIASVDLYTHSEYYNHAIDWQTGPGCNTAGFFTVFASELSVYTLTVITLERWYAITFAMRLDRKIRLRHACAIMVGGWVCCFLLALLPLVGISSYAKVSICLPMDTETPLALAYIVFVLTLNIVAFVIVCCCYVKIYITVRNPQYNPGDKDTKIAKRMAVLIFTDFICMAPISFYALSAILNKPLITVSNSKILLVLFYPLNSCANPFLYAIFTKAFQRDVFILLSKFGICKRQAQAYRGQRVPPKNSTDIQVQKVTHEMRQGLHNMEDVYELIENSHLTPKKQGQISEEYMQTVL
In short: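 HEK293/TSHR, 800 cells/well; cpd 30 min RT; add cAMP-d2 + anti-cAMP-cryptate, 1 h RT; fluorescence read on plate reader. 15-pt titration, n=3.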

Measured: Potency

CC[C@H](N)c1ccccc1
not listed: [8] | [9] | [10]
inactive: all other assays above

CCSC(=O)Cl
inactive: all assays above

N[C@@H](Cc1ccc(Oc2cc(I)c(O)c(I)c2)c(I)c1)C(=O)O
not listed: [8] | [9] | [10]
inactive: all other assays above

C=CCc1cc(OC)c2c(c1)OCO2
not listed: [8] | [9] | [10]
inactive: all other assays above

CCN(CC)C1CCCCC1
not listed: [10]
inactive: all other assays above

CCC(CC)(CNC(=O)CCCO)c1cccc(OC)c1
inactive: all assays above

COC(=O)c1ccccc1CS(=O)(=O)NC(=O)Nc1nc(OC)cc(OC)n1
inactive: all assays above

C=CC=O
not listed: [8] | [9] | [10]
inactive: all other assays above

CCCC(C)(COC(N)=O)COC(N)=O
not listed: [10]
inactive: all other assays above

CCCN1CCC[C@@H]2Cc3nc(N)ncc3C[C@H]21
not listed: [10]
inactive: all other assays above

CCCC[N+](=O)[O-]
inactive: all assays above

Cl/C=C/CCl
not listed: [10]
inactive: all other assays above

CCCN1CCC[C@@H]2Cc3[nH]ncc3C[C@H]21
inactive: all assays above

CC(C)[N+](C)(CCC(C(N)=O)(c1ccccc1)c1ccccc1)C(C)C
not listed: [10]
inactive: all other assays above

CC(C)c1ccc(O)cc1
not listed: [10]
inactive: all other assays above

CCCOc1nn(C(=O)NS(=O)(=O)c2ccccc2C(=O)OC)c(=O)n1C
not listed: [8] | [9] | [10]
inactive: all other assays above

CC[C@@H](CO)NC(=O)[C@@H]1C=C2c3cccc4c3c(cn4C)C[C@H]2N(C)C1
not listed: [10]
inactive: all other assays above

CCN[C@H](C)Cc1cccc(C(F)(F)F)c1
not listed: [8] | [9] | [10]
inactive: all other assays above

CCOC(=O)CC(SP(=S)(OC)OC)C(=O)OCC (configuration not stated)
inactive: [1] | [3] | [4] | [5] | [7]
active: [2] 35.6 µM and 38.9 µM | [6] 21.7 µM and 26.6 µM

CCNP(=S)(OC)O/C(C)=C/C(=O)OC(C)C (configuration not stated)
active: [6] 27.3 µM
not listed: [8] | [9] | [10]
inactive: all other assays above

CCOC(=O)C(SP(=S)(OC)OC)c1ccccc1 (configuration not stated)
active: [6] 30.6 µM
not listed: [10]
inactive: all other assays above

ClCCN1CCCC1
not listed: [8] | [9] | [10]
inactive: all other assays above

c1cncc([C@@H]2CCCCN2)c1
not listed: [8] | [9] | [10]
inactive: all other assays above

CC(C)C(C)(N)C#N (configuration not stated)
not listed: [8] | [9] | [10]
inactive: all other assays above

C(COCC1CO1)OCC1CO1 (configuration not stated)
not listed: [10]
inactive: all other assays above

c1ccc2c(c1)CCNC2
not listed: [10]
inactive: all other assays above

O=C/C=C/c1ccco1
not listed: [8] | [9] | [10]
inactive: all other assays above

O=[N+]([O-])CCO
not listed: [10]
inactive: all other assays above

Cc1ccc(Cl)c(O)c1
not listed: [10]
inactive: all other assays above
